# Measured values: PubChem BioAssay (Tox21)
# Unmarked numbers belong to inactive results. Activity calls are given as the source filed them. Calls follow the shape of the dose curve; as a rule, active = well fitted curve in the direction sought with a large enough effect in the repeat runs; inconclusive = weak or mixed curves; inactive = flat fitted curve, though single readings scatter.
# Experiment: qHTS assay to test for compound auto fluorescence at 535 nm (green) in HepG2 cell free culture (AID 720686)
# Conditions: Cell-free medium, green autofluorescence 485/535 nm; series mostly up to 91.3 µM; fluorescence, % of fluorescein control: at the top concentration
# Excerpt: U.S. Tox21 Program National Center for Advancing Translational Sciences [NCATS] NIH Chemical Genomics Center [NCGC] U.S. Environmental Protection Agency [EPA] National Institutes of Environmental Health Sciences [NIEHS] National Toxicology Program [NTP] U.S. Food and Drug Administration [FDA] Tox21 Assay Overview: Compound auto fluorescence often interferes with screening of the compound library against various biological targets and signaling pathways. Some of these compounds may have fluorophoric properties. Such properties may interfere with the assay outputs resulting in false positives and/or negatives. To decrease such complications and ensure the compound activities are relevant in terms of biological response, the Tox21 10K compound library was screened for auto fluorescence. From the fluorophores used as reporter signals in our screening assays, the auto fluorescence equivalencies of compounds against three fluorophores have been evaluated: Triamterene, Fluorescein and Rose Bengal sodium for blue, green and red fluorescence, respectively. The fluorescence intensities were measured using Excitation/Emission wavelengths at 405/460nm, 485/535nm and 540/590nm for blue, green and red labels, respectively. This assay includes the green fluorescence data.
# Tox21 Assay Protocol Summary: 5 uL of culture medium (MEM containing 10% FBS) per well was dispensed into black wall/clear bottom 1536-well plates using a Multidrop Combi Dispenser (ThermoFisher Scientific, Waltham, MA). After 23 nL compound or DMSO vehicle was transferred into assay plate by a pintool work station (Kalypsys, San Diego, CA), fluorescence intensities in the assay plates were measured by an Envision (PerkinElmer, Shelton, CT) plate reader using three labels for measuring blue, green and red fluorescence at […] 460, 535 and 590nm respectively.
# % is scaled to controls: 0 for no effect and ±100 for the full control effect.
Structure (SMILES),"fluorescence, % of fluorescein control",outcome
C/C=C/C(=O)CCCC,0.0756%,
COC(=O)c1ccc(C(=O)O)cc1,-0.0302%,
C/C(Cl)=C/CCl,0.222% [at 95.7 µM],
CCCCC(CC)CCC(CC(C)C)OS(=O)(=O)O (stereo not given),,inactive
C=C(C)C(=O)OCCCC,-0.0891% [at 95.7 µM],
CC(C)OCCO,-0.0215%,
CCCCN1C(=O)c2ccccc2C1=O,0.0211% [at 95.7 µM],
O=C(OOC(=O)c1ccccc1)c1ccccc1,0.0991% [at 46 µM],
CC/C=C\CCCCCCCCCCOC(C)=O,0.107%,
CCCCCCCCOCCC#N,-0.004%,
CCCC[O][Al]([O]CCCC)[O]CCCC,0.0519%,
Cc1nc2ccc(Cl)cc2[nH]1,0.031%,
Clc1cc(Cl)c(Cl)c(Cl)c1Cl,-0.0132%,
CCOCCOCCOC(C)=O,0.0667% [at 95.7 µM],
COc1cnc(NS(=O)(=O)c2ccc(N)cc2)nc1,0.0043% [at 18.6 µM],
C/C=C(\C)C=O,-0.0995%,
CNC(C)=O,0.0717%,
O=S(=O)(O)c1cc(I)c(O)c2ncccc12,-0.0205% [at 46 µM],
Nc1ccc(C(=O)NCC(=O)O)cc1,0.0021% [at 18.6 µM],
CC(O)C(CO)C(C)O (stereo not given),0.0411% [at 95.7 µM],

Structure (SMILES),"fluorescence, % of fluorescein control",outcome
O=C[C@@H](O)[C@H](O)[C@H](O)CO,-0.0651%,
O=C1c2ccccc2C(=O)N1CO,0.0004% [at 95.7 µM],
CCc1ccc(CC)cc1,0.0777%,
COc1cc2nc(N3CCN(C(=O)C4CCCO4)CC3)nc(N)c2cc1OC (stereo not given),-0.024% [at 46 µM],
O=C1CC2(CCCC2)CC(=O)N1CCNCC1COc2ccccc2O1 (stereo not given),0.0407% [at 46 µM],
CC(C)(C)NCC(O)COc1cccc2c1CCC(=O)N2 (stereo not given),-0.0625% [at 18.6 µM],
CCCC(=O)CC,-0.126% [at 95.7 µM],
O=c1[nH]c(=O)c2cn[nH]c2[nH]1,-0.0439%,
CCCC(C)C(O)CC (stereo not given),-0.0034%,
CCC(C)c1nccnc1OC (stereo not given),-0.0455%,
O=c1c(O)c(O)c1=O,0.138%,
N=C(N)N,-0.064% [at 46 µM],
C=CCOC(=O)CCCCCCCC,0.0169%,
CC(C)(O)c1ccc(C(C)(C)O)cc1,0.0411%,
CCCC(=O)OC,-0.06%,
O=Cc1ccccc1S(=O)(=O)O,0.0627%,
CN1C(CCl)Nc2cc(Cl)c(S(N)(=O)=O)cc2S1(=O)=O (stereo not given),-0.0575% [at 46 µM],
CC1(C)C(=O)C(C)(C)C1=O,0.0168%,
Cc1cc(O)c(Cl)cc1C,0.045%,
C[C@H]1COc2c(C3(N)CC3)c(F)cc3c(=O)c(C(=O)O)cn1c23,0.107% [at 46 µM],
